Compound activity deposited in PubChem by National Center for Advancing Translational Sciences (NCATS).
This is a sample that favours compounds with a hit; in the whole collection about 11% have one here.
HCV inh = qHTS Assay for Inhibitors of Hepatitis C Virus (HCV) | 3.4% of 340,000 active | Potency, µM (doses to about 41.8 µM), hits mostly inhibitors | Huh7.5.1 HCVcc-Cre infection, luciferase reporter, 44 h
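Compounds are dispensed onto cells plated 4 h earlier at 1,000 per well, with HCVcc-Cre virus (about 0.5 moi) added next. Following 44 h of culture, luminescent signal is measured for 15 sec after 15 min with substrate at room temperature.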
Pf growth 48h = Primary qHTS for delayed death inhibitors of the malarial parasite plastid, 48 hour incubation; AID 504832, 2011; 5.9% of 310,000 active; P. falciparum luciferase growth in erythrocytes, 48 h; Potency, µM (top dose mostly 28.7 µM), most hits filed as inhibitors
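Luciferase-expressing parasites in RBCs, 2% Hct / 0.1% parasitemia final; RPMI 1640 + 0.5% Albumax; 37 C, 5% CO2, one generation; luminescence read-out, lower signal = inhibition.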
Pf growth 96h = Primary qHTS for delayed death inhibitors of the malarial parasite plastid, 96 hour incubation; P. falciparum luciferase reporter growth, 96 h; Potency, µM (titrated, usually from 28.7 µM), hits mostly inhibitors; 6.9% of 320,000 active
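Cell-based qHTS: luciferase-tagged P. falciparum in erythrocytes (2% hematocrit, 0.05% parasitemia final) incubated with compounds for 96 hours, 37 C, 5% CO2; luciferase detection reagent then added and luminescence measured.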
AmpC inh no detg = qHTS Inhibitors of AmpC Beta-Lactamase (assay without detergent); 0.52% of 330,000 active; P00811; Potency, µM (titrated, usually from 57.1 µM), hits mostly inhibitors; AmpC nitrocefin hydrolysis, absorbance 480 nm, 0.0001% Triton; note: nearly all actives have a fitted effect of over 20% in size
Target sequence (P00811 whole entry, looked up): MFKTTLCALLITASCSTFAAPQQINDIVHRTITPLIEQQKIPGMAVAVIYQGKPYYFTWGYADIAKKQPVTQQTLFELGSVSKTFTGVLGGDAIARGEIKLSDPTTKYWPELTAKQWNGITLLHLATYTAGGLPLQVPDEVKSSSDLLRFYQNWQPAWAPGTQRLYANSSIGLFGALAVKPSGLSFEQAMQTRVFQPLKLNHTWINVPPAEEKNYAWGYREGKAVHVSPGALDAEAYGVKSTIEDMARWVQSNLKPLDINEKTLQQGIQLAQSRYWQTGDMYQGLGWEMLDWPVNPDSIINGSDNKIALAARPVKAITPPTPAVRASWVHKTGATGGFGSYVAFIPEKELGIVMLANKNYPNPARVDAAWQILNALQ
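20 mM phosphate pH 7.0 + 0.01% (detergent screen) or 0.0001% Triton X-100; 5.3 nM AmpC reagent; cpd preinc 15 min RT; nitrocefin (800 uM stock) to start; A480 q20 s × 4 min; Activity was normalised to no-enzyme and no-compound control wells.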
AMA1 RON2 block = qHTS for Inhibitors of AMA1-RON; Towards Development of Antimalarial Drug Lead: Primary Screen; AlphaScreen AMA1-biotinylated RON2 peptide binding; Potency, µM (series often up to 58.2 µM), most hits filed as inhibitors; 0.2% of 360,000 active; note: nearly all actives have a fitted effect of over 45% in size
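AMA1 (3D7) with his tag at 25 nM final met compounds first, then biotinylated RON2 peptide at 25 nM; detection used donor plus acceptor beads, 10 µg/mL apiece, read by AlphaScreen after 30 min at room temperature.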
AmpC inh detg = qHTS Inhibitors of AmpC Beta-Lactamase (assay with detergent) | 0.041% of 370,000 active | AID 485294, 2010 | Potency, µM (titrated, usually from 114 µM), usual class: inhibitors | AmpC hydrolysis of nitrocefin, absorbance 480 nm, 0.01% Triton; note: nearly all actives have a fitted effect of over 25% in size
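AmpC (5.3 nM in the dispensed reagent) in 20 mM phosphate pH 7.0 with 0.01% (detergent screen) or 0.0001% Triton X-100 was preincubated with compounds for 15 min at room temperature. Nitrocefin was then added from an 800 uM solution, and hydrolysis was followed at 480 nm.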
A number is an active result; i = inactive; ? = inconclusive; nt = not tested or not shown. Calls come from the whole dose curve; as a rule, active = well fitted curve in the direction sought with a large enough effect; inconclusive = small, poorly fitted or top-dose-only effect, or another doubt; inactive = no such curve, though single readings can be large; an effect the other way counts as inactive or inconclusive.

SMILES	HCV inh	Pf growth 48h	Pf growth 96h	AmpC inh no detg	AMA1 RON2 block	AmpC inh detg
COc1ccccc1C(=O)NCC(c1ccco1)N1CCc2ccccc21 (stereo not drawn)	?	10µM	5.2µM	i	?	?
C#Cc1ccc([C@H]2C=C(C(=O)OCC=C)O[C@@H](OCC)[C@@H]2CCCO)cc1	i	i	?	i	i	i
Nc1c(Cl)ncnc1N/N=C/c1ccccn1	?	2.1µM	2.9µM	i	i	?
CC(=O)N1CCOc2cc(S(=O)(=O)NCc3ccc(C)cc3)c(Cl)cc21	nt	nt	nt	nt	nt	i
CC1CCCN(S(=O)(=O)c2ccc3c(c2)n(C)c(=O)c(=O)n3C)C1 (stereo not drawn)	i	i	i	i	i	i
O=C(CN1C2=NCCCN2c2ccccc21)c1cccc(Br)c1	?	?	?	i	i	i
CCOC(=O)c1ccc2c(c1)nc(SCC(=O)N1CCCCC1)n2CC	i	i	12µM	i	i	i
CC(=O)c1cccc(Nc2nc(-c3cccnc3)cs2)c1	?	i	?	i	i	i
CC1CCN(S(=O)(=O)c2ccc3c(c2)N(CC(=O)NCCCN2CCCC(C)C2)C(=O)CS3)CC1 (stereo not drawn)	i	?	i	i	i	i
O=C(Nc1cccc(C(=O)N2CCCCC2)c1)c1ccccc1	i	nt	nt	nt	i	nt
c1ccc(CSc2nnc(-c3c[nH]c4ccccc34)o2)cc1	i	i	i	i	i	i
CN(C)C1=NC[C@H](Cc2ccccc2)N1CCCC1CCCCC1	3.98µM	7.38µM	5.22µM	i	i	?
COc1ccc(C2C(C(=O)Nc3ccccc3)=C(C)Nc3nc(-c4ccccc4Cl)nn32)cc1OC (stereo not drawn)	nt	nt	nt	nt	nt	i
COc1ccc(NC(=O)C2CCC(CNS(=O)(=O)c3cccc4nsnc34)CC2)cc1OC (stereo not drawn)	nt	nt	nt	nt	nt	i
COc1cc(NS(=O)(=O)c2c(C(=O)N3CCCCC3)c(C)n(C)c2C)cc(OC)c1OC	nt	nt	nt	nt	nt	i
CN(C)c1ccc(CNC(=O)c2cnc3sc(N4CCCCCC4)nn3c2=O)cc1	nt	nt	nt	nt	nt	i
CCOc1cccc(C2C(C(=O)c3ccco3)=C(O)C(=O)N2c2nnc(C)s2)c1 (stereo not drawn)	i	i	?	i	i	i
CCOc1ccc(NC(=O)CSc2nc(=O)[nH]c3c2CCC3)cc1	nt	nt	nt	nt	nt	i
O=C(COc1nsnc1N1CCOCC1)Nc1ccc([N+](=O)[O-])cc1	i	5.22µM	i	i	i	i
COc1c(C)cc(NS(=O)(=O)c2ccc3c(c2)OCCO3)cc1C	nt	nt	nt	nt	nt	i
O=C(C1CCCN(S(=O)(=O)c2cccc3nsnc23)C1)N1CCN(c2ccccn2)CC1 (stereo not drawn)	?	11.7µM	i	i	i	i
COc1ccc(-n2c(Cc3cccn3C)nnc2SCC(=O)Nc2ccccc2C)cc1	i	nt	6.57µM	i	i	?
CCOC(=O)c1ccc(NC(=O)c2cc3c(n(-c4ccc(C)cc4)c2=O)CC(C)(C)CC3=O)cc1	nt	nt	nt	nt	nt	i
c1ccc(Sc2nc(N3CCCCC3)nc(N3CCCCC3)n2)nc1	10µM	?	?	nt	i	i
CCc1nn(C(C)C(=O)N2CCN(c3cccc(C(F)(F)F)c3)CC2)c(=O)c2cc3occc3n12 (stereo not drawn)	nt	nt	nt	nt	nt	i
SMILES	HCV inh	Pf growth 48h	Pf growth 96h	AmpC inh no detg	AMA1 RON2 block	AmpC inh detg
CC1OC(Oc2c(-c3cc(O)c(O)c(O)c3)oc3cc(O)cc(O)c3c2=O)C(O)C(O)C1O (stereo not drawn)	i	9.3µM	i	i	i	i
COc1cc2c(cc1OC)C(COc1ccc(C(C)C)cc1)NCC2 (stereo not drawn)	i	?	11.7µM	i	i	i
CC1CN(c2nc3ccccn3c(=O)c2/C=C(\C#N)S(=O)(=O)c2ccccc2)CC(C)O1 (stereo not drawn)	i	i	i	i	i	i
Cc1ccc(SC(C)C(=O)NC2CC2)cc1 (stereo not drawn)	i	10µM	10µM	i	i	?
Clc1cccc(CSc2nc3ccncc3[nH]2)c1	i	nt	?	i	i	i
C#CCOCCOCCOCCNc1nc(N2CCN(C(=O)[C@H]([C@@H](C)CC)n3cc([C@@H](N)CO)nn3)CC2)nc(N2CCN(C(=O)[C@H](Cc3ccc(O)cc3)n3cc([C@@H](N)CC(C)C)nn3)CC2)n1	i	?	i	i	i	i
COCCn1c(SCC(=O)Nc2ccc(S(N)(=O)=O)cc2)nc2ccccc21	i	i	nt	i	i	i
COc1ccc(Cn2nnnc2C(CC(C)C)N2CCN(c3ccccc3)CC2)cc1 (stereo not drawn)	i	7.4µM	i	i	i	i
O=C(O)C1CC=CCC1C(=O)Nc1ccc(S(=O)(=O)N2CCCc3ccccc32)cc1 (stereo not drawn)	i	i	10.4µM	i	i	i
COc1cc(C(=O)Nc2nc(C)c(Cc3ccc4c(c3)OCO4)s2)cc(OC)c1OC	10µM	?	?	i	i	i
O=C(Nc1ccccc1N1CCOCC1)c1ccc([N+](=O)[O-])s1	11µM	nt	nt	i	?	nt
CCC(C)[C@H](NC(=O)C1(c2ccccc2)CCN(C(=O)OC(C)(C)C)CC1)C(=O)N[C@@H](C(=O)O)c1ccccc1 (stereo partly drawn)	i	13µM	13µM	i	i	?
COc1ccc(/C(C)=N/OC/C(O)=C(\C#N)c2nc3ccccc3[nH]2)cc1OC	i	i	?	i	i	i
CC1CCN(S(=O)(=O)c2ccc(NC(=O)c3cccs3)cc2)CC1	?	4.7µM	i	28µM	i	?
CC(=O)N1CCCc2cc(S(=O)(=O)N(C)CC(=O)Nc3ccc(Cl)cc3C)ccc21	nt	nt	nt	nt	nt	i
CSc1ccc(CCNC(=O)C2=C(C)C(=O)OC23CCCCC3)cc1	nt	nt	nt	nt	nt	i
O=C(CN(Cc1ccco1)C(=O)Cn1nnc(-c2cccs2)n1)NCc1ccccc1	i	i	?	i	i	?
O=C1C=C(Nc2ccccc2)c2ccccc2C1=O	8.9µM	?	i	i	i	?
CCOc1ccccc1C(O)C1=CC(=O)c2ccccc2C1=O (stereo not drawn)	i	nt	nt	nt	i	nt
